# BoNT-F LC inh = blocks Botulinum neurotoxin F light chain protease. Multiplex microsphere protease cleavage assay, flow cytometry. hit rate 0.22% among 360,000. inhibition, % at 10 µM. AID 588497; in the data active means inhibition above about 35%, passing the limit was not always enough; inconclusive means no clear call, values can overlap the other calls
# Anthrax LF prot = inhibitors of Bacillus anthracis lethal factor protease; multiplex microsphere protease cleavage assay, LF; inhibition, % at 10 µM; hit rate 0.12% among 360,000; AID 588501
# Target sequence (P15917 whole entry, looked up): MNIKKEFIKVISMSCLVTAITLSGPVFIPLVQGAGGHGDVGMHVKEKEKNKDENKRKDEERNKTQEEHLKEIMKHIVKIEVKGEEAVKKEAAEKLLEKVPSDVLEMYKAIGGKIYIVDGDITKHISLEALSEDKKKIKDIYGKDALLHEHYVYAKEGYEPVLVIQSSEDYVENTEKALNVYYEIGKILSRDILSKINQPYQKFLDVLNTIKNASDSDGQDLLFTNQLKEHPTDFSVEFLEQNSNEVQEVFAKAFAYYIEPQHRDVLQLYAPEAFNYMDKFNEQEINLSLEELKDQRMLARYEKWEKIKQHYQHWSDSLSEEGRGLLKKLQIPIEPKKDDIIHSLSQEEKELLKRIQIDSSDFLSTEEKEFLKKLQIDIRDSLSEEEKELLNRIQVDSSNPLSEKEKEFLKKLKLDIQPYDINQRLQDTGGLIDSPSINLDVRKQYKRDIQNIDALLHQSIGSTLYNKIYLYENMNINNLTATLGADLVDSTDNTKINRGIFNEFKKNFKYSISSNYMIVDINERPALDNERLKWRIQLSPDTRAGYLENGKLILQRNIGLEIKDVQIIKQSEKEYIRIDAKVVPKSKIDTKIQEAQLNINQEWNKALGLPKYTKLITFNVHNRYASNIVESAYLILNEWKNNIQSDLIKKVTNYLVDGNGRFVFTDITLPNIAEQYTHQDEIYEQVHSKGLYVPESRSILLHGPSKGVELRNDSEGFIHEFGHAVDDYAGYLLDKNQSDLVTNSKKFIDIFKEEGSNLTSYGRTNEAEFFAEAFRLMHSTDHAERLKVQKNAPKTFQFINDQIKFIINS
# BoNT A protease = blocks Botulinum neurotoxin A light chain protease; hit rate 0.17% among 360,000; AID 588499; inhibition, % at 10 µM; multiplex microsphere protease substrate cleavage, flow cytometry
# Autofluor counter = counter-screen for toxin protease inhibitors: compound fluorescence. compound autofluorescence counterscreen, microsphere flow cytometry; stronger effect = higher value. fluorescence intensity (concentration not given with the values). hit rate 3.1% among 360,000; in the data active means fluorescence intensity above about 16000; inconclusive means no clear call, values can overlap the other calls
# Numbers stand for hits; - = inactive; ? = inconclusive. Hits are enriched below; roughly 3.5% of the tested compounds scored in any of these assays. Unless noted, no stated cut-off is given here; in the data, active means inhibition above about 30%; inconclusive means no clear call, values can overlap the other calls; inactive means below that.
SMILES,BoNT-F LC inh,Anthrax LF prot,BoNT A protease,Autofluor counter
C/C(=N\Nc1nc(N)cc(Cl)n1)c1cccc([N+](=O)[O-])c1,-,-,-,22572
CC(=O)Nc1ccc(/C=C(\C#N)C(N)=O)cc1,35,?,-,-
Cc1cccc(C=Nc2ccccc2C(N)=O)c1,-,-,-,24521
CCC(Sc1nc(C)cc(C)n1)C(=O)NC1=NN=C(c2ccc(C)cc2)CS1 (stereo not drawn),-,-,-,-
COC(=O)c1cc(CNC(=O)Cc2ccsc2)ccc1OC,-,-,-,-
CCOC(=O)N1CC=C2C(C#N)=C(N)C(C#N)(C#N)[C@H](c3ccc(OCC)c(OCC)c3)[C@H]2C1,-,-,-,20898
CC1(C)CC(=O)C(C=NCCN2CCN(CCc3ccccc3)CC2)=C(O)C1,-,-,-,20820
CC1CN(C(=O)c2ccc(C(=O)c3ccccc3)cc2)CC(C)O1 (stereo not drawn),-,-,-,-
O=C(Oc1ccc(-c2cnc3ccccc3n2)cc1)c1ccco1,-,-,-,20475
O=c1cc(-c2ccccc2)oc2cc(O)ccc12,-,-,-,-
O=C(NCc1ccc2c(c1)OCO2)c1cccc(S(=O)(=O)N2CCCCC2)c1,-,-,?,17025
Cn1c(Cn2nnc(-c3ccccc3)n2)nnc1SCc1ccccc1Cl,-,-,?,16202
O=c1c2ccccc2nc(-c2ccoc2)n1-c1ccccc1,-,-,?,20668
CC1CCN(S(=O)(=O)N2CCC(C(=O)NCCc3ccccc3)CC2)CC1,-,-,-,-
Cc1nnc(SCC(=O)N2CCCc3ccccc32)[nH]c1=O,-,-,-,16177
CC(C)OC(=O)C1CC=CCC1C(=O)Nc1ccc(Cl)cc1 (stereo not drawn),-,-,-,-
CCN1CCN(C(=O)CN(Cc2ccccc2)S(C)(=O)=O)CC1,-,-,-,-
COc1cc(OC)cc(C(=O)NNC(=O)c2nn(C)c(=O)c3ccccc23)c1,-,-,-,-
CCn1c2ccccc2c2cc(NC(=O)C(C)OC(=O)c3ccc(NC(=O)CC#N)cc3)ccc21 (stereo not drawn),-,-,-,-
N#CCC1c2ccccc2CCN1C(=O)Nc1ccc(C(F)(F)F)cc1 (stereo not drawn),-,-,-,16726
COc1ccc(CCC(=O)NC2CCC(C)CC2)cc1 (stereo not drawn),-,-,-,-
CCOc1ccc(OCCC(=O)N(CCC(C)C)c2c(N)n(Cc3ccccc3)c(=O)[nH]c2=O)cc1,-,-,-,-
COc1ccc(-c2ncccc2O)cc1,-,-,-,-
COc1ccc(CN(C)CC(=O)N(C)CC(=O)Nc2ccccc2Br)cc1F,-,-,-,-
COc1ccccc1N1CCN(C(=O)N2CCOCC2)CC1,-,-,-,23262
SMILES,BoNT-F LC inh,Anthrax LF prot,BoNT A protease,Autofluor counter
O=C(Nc1ccncc1)Nc1ccc(F)cc1F,-,-,-,23331
CC(=O)N1CCN(Cc2ccc(Br)s2)CC1,-,-,-,22754
O=C(Nc1ccc2c(c1)OCCO2)c1cnc2n(c1=O)CCS2,-,-,-,-
CCOC(=O)C1C(=O)NC(N2CCN(c3ccccc3)CC2)=NC1c1ccccc1 (stereo not drawn),-,-,-,23474
COc1cc(CN2C(=O)NC(=O)C3(Cc4cc(C)ccc4N(C)C3)C2=O)cc(OC)c1 (stereo not drawn),-,-,-,22009
CN(C)Cc1c(O)ccc2occ(C(=O)c3ccccc3)c12,-,-,-,22642
O=C(CSc1nc(-c2ccccc2)c(-c2ccccc2)[nH]1)NCc1ccco1,-,-,-,23502
Cc1ccc(CN2CCC(Oc3cccc(C(=O)NCc4cccnc4)c3)CC2)o1,-,-,-,-
NNc1ccc([N+](=O)[O-])c2[nH][nH]c(=O)c12,-,-,-,-
NC(=O)Cn1c(=O)n(Cc2ccco2)c(=O)c2c3c(sc21)CCCCC3,-,-,?,18631
COc1ccc(-c2cc(C(=O)Nc3c(C)nn(Cc4ccccc4)c3C)no2)cc1,-,-,-,24465
COc1cccc(C2c3cc4c(cc3OC(N3CCOCC3)C2C)OCO4)c1O (stereo not drawn),-,-,-,-
O=C(NCC1CCCO1)c1cc(S(=O)(=O)N2CCCC2)c(Cl)cc1Cl (stereo not drawn),-,-,-,-
O=c1c2[nH]c3cccc(Cl)c3c2ncn1Cc1ccco1,-,-,-,-
COc1ccc(N2C(=O)CCC2=O)cc1,-,-,?,20610
CCCCCn1c(CN2CCN(c3cccc(Cl)c3)CC2)nc2c1c(=O)[nH]c(=O)n2C,-,-,-,20547
O=C(CCN1CCOCC1)NNC(=O)Nc1cccc([N+](=O)[O-])c1,-,-,-,-
CC1CN(C2CCN(S(=O)(=O)c3ccc(F)cc3)CC2)CC(C)O1 (stereo not drawn),-,-,-,18932
O=C(Nc1ccnn1C1CCN(Cc2cc(Cl)ccc2O)CC1)C1CC1,-,-,-,-
O=C(Nc1nonc1-c1ccc(Cl)cc1)c1ccccc1,-,-,-,-
COc1cccc(C(=O)Nc2ccc(S(=O)(=O)NCc3ccco3)cc2)c1,-,-,-,24328
O=[N+]([O-])c1cccc(S(=O)(=O)N2CN(c3ccc(Br)cc3)c3nc4ccccc4nc32)c1,-,-,-,-
O=C(OCC(=O)N1CCN(c2ccccc2)CC1)c1nc(Cl)ccc1Cl,?,-,-,?
COC(=O)Cn1c(=O)n(CCc2ccccc2)c(=O)c2c3c(sc21)CCCC3,-,-,-,-
COC(=O)c1ccccc1NC(=O)CSc1nnc(C(C)NC(=O)c2ccc(Cl)cc2Cl)n1C (stereo not drawn),-,-,-,22829
SMILES,BoNT-F LC inh,Anthrax LF prot,BoNT A protease,Autofluor counter
Cc1ccc(Cn2ccc(NC(=O)c3cc(-c4ccc(F)cc4)on3)n2)cc1,-,-,-,24044
N#Cc1nc(Cc2cccc3ccccc23)oc1NCC1CCCO1 (stereo not drawn),-,-,-,21943
O=C(c1ccccc1F)c1cn(CC(=O)N2CCCCC2)c2ccccc12,-,-,-,24432
Cc1cc(/C=N/n2cnnc2)c(C)n1-c1ccc(C(=O)O)cc1,-,-,-,23182
CCOC(=O)CN(C(=O)CSc1nnc(-c2ccc(OC)c(OC)c2)o1)c1ccccc1,-,-,?,20211
COc1cccc(C2C(C(=O)Nc3ccc(C)cc3C)=C(C)Nc3ncnn32)c1OC (stereo not drawn),-,-,-,19983
N#Cc1nc(COc2ccccc2Cl)oc1NCc1ccc(F)cc1,-,-,-,22901
CC(C)NC(=O)CN1C(=O)C(=O)c2ccccc21,-,-,?,22994
O=C(CNCCC1=CCCCC1)Nc1ccccc1N1CCCCC1,-,-,-,17116
CC(Sc1nnc(-c2cccnc2)n1N)C(=O)NCCC1=CCCCC1 (stereo not drawn),-,-,-,-
Cc1ccc(-n2nc3c(=O)n(CC(=O)NC4CCCCC4)nc(C)c3c2C)cc1,-,-,-,-
CCC(=NCc1cccnc1)c1c(O)n(Cc2ccccc2)c(=O)[nH]c1=O,-,-,-,19069
CCCS(=O)(=O)NC(=O)C1(C)CCN(C(=O)c2ccc(F)c(C)c2)C1 (stereo not drawn),-,-,-,-
CC(C)(C)NC(=O)c1ccc2c(c1)N(CC(=O)N1CCN(c3ccc(F)cc3)CC1)C(=O)C(C)(C)O2,-,-,-,16213
Cc1cccc(C)c1NC(=O)C1CCCN(CCCc2ccccc2)C1 (stereo not drawn),-,-,-,-
CCOC(=O)CN1C(=O)C(C)(C)Oc2ccc(C(=O)Nc3ccccc3OC)cc21,-,-,-,20848
CC(C)COC(=O)CCn1[nH]c(=O)c2ccccc2c1=O,-,-,?,22405
COc1ccc(C)cc1S(=O)(=O)N(CC(=O)NCc1ccc(Cl)cc1)Cc1ccccc1,-,-,-,22998
COc1ccc(NC(=O)N(C)C[C@H]2Oc3ccc(NC(=O)C4CC4)cc3CC(=O)N([C@@H](C)CO)C[C@@H]2C)cc1,-,-,-,-
O=C(NCc1ccccn1)C1CCN(Cc2cnn(-c3ccccc3)c2-n2cccc2)CC1,-,-,-,22540
COc1ccc(S(=O)(=O)N(CC(=O)NC(C)C)Cc2ccccc2)cc1,-,-,-,-
Cc1noc(C)c1C(=O)Nc1nc(C23CC4CC(CC(C4)C2)C3)cs1,-,-,-,23212

# Source: PubChem (NMMLSC)
